Assay results taken from PubChem BioAssay AID1626 (SRMLSC, 2009).
The campaign covered roughly 220,000 compounds. About 2,000 (0.91%) were called active. Inconclusive results (about 2%) are left out. No stated cut-off is given here; in the data, inconclusive means inhibition above about 80% without an active follow-up result; inactive means below that; test concentration not stated here. The list is a sample of the results. Entries with a potency or affinity are not part of this list.

assay: M. tuberculosis H37Rv growth inhibitors, H37Rv strain (AID 1626); settings: hits give high values, concentration not given here;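 further: bacteria incubated seven days before Alamar blue readout; 0% = bacteria only wells and 100% = bacteria with antibiotic wells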

Row | SMILES | inhibition
1 | COc1ccc(-c2[nH]n(-c3ccc([N+](=O)[O-])cc3)c(=O)c2C=NCc2ccccc2)cc1 | -1.64% (inactive)
2 | C=CCC1(NC(C)c2ccccc2)CCCCC1 (stereo not given) | -4.87% (inactive)
3 | O=C(Nc1ccc(-c2noc(COc3ccccc3Cl)n2)cc1)c1ccco1 | 0.69% (inactive)
4 | COc1cc(/C=C2/SC(=O)N(Cc3ccccc3Cl)C2=O)ccc1OCc1ccncc1 | 3.75% (inactive)
5 | COCCNC(=O)C(c1ccncc1)N(C(=O)c1sc(C)nc1C)c1cccc(C)c1 (stereo not given) | -4.16% (inactive)
6 | Cc1ccc(NC(=O)c2cc3c(=O)oc4ccc(C)cc4c3s2)nc1 | -3.16% (inactive)
7 | Cc1ccc2c(c1)CC1(CN2C)C(=O)NC(=O)N(CCc2ccccc2)C1=O (stereo not given) | -6.53% (inactive)
8 | Cc1oc(CC(C)C)cc1C(=O)Nc1cccc2ccccc12 | -8.7% (inactive)
9 | Cn1c(=O)[nH]c(=O)c2c1nc(SCC(=O)Nc1ccccc1)n2Cc1ccccc1 | 4.62% (inactive)
10 | CCn1c(-c2cccnc2Cl)nc2cc(Cl)c(Cl)cc21 | 13.1% (inactive)
11 | CCOCCCn1c(=S)[nH]c2cc(C(=O)N3CCN(C)CC3)ccc2c1=O | -9.01% (inactive)
12 | CCc1ccc(NC2CC(=O)N(CCc3ccc(OC)c(OC)c3)C2=O)cc1 (stereo not given) | 6.46% (inactive)
13 | O=C(/C=C/NNC(=O)c1ccc(Cl)cc1)c1ccccc1 | 2.77% (inactive)
14 | O=C(/C=C/Sc1ncn[nH]1)c1ccc(Cl)cc1 | 6.21% (inactive)
15 | CCC(=O)NCCCc1nc(-c2ccccc2)no1 | -4.65% (inactive)
16 | COc1ccccc1N1CCN(C(=O)Cn2nc3n(C)c4ccccc4n3c(=O)c2=O)CC1 | 0.2% (inactive)
17 | COc1ccccc1NCC(=O)n1nc(C)cc1C | -3.99% (inactive)
18 | Cc1ccc(-c2csc(NC(=O)CSc3nc4ccccc4o3)n2)cc1 | 65.3% (inactive)
19 | O=C(CSc1nc2ccccc2o1)Nc1ccccc1 | -0.33% (inactive)
20 | COc1ccc(CCNC(=O)CSc2nc3ccccc3o2)cc1 | 96.4% (inactive)
21 | O=C(CSc1nc2ccccc2o1)Nc1nncs1 | 2.93% (inactive)
22 | Cc1occc1-c1nnc(SCC(=O)NCCc2ccccc2)n1Cc1ccccc1 | -7.81% (inactive)
23 | O=C(CSc1nc2ccccc2o1)c1ccccc1 | 9.75% (inactive)
24 | Cc1occc1-c1nnc(SCC(=O)Nc2ccccn2)o1 | 10% (inactive)
25 | CCS(=O)(=O)c1ccc2oc(SCC(=O)NCCc3ccccc3)nc2c1 | 3.18% (inactive)

Row | SMILES | inhibition
26 | Cc1ccc(NC(=S)Nc2cc(C)on2)cc1 | 4.76% (inactive)
27 | COc1ccc(NC(=O)C2CCCN(S(=O)(=O)c3cccc4nonc34)C2)cc1OC (stereo not given) | 0.88% (inactive)
28 | CCOC(=O)c1c(-c2ccc(C)s2)csc1N | 3.65% (inactive)
29 | Cc1nc2c(C#N)cnn2c2c1CCNN2C | -8.46% (inactive)
30 | COc1ccccc1-c1cc(C(=O)N2CCN(c3ccc(F)cc3)CC2)no1 | 4.4% (inactive)
31 | Cc1cccc(NC(=O)NNS(=O)(=O)c2ccc(F)cc2)c1 | 7.42% (inactive)
32 | O=C(CN1CCN(C(=O)c2ccco2)CC1)N1CCc2[nH]c3ccccc3c2C1 | 7.26% (inactive)
33 | COc1ccc(C2CC(=O)C3=C(C2)Nc2ncnn2C3c2ccccc2)cc1 (stereo not given) | -8.64% (inactive)
34 | Cc1nnc(NC(=O)CSc2nc3ccccc3o2)s1 | -1.02% (inactive)
35 | O=C(CSc1nc2ccccc2o1)Nc1nc2ccccc2s1 | -3.19% (inactive)
36 | Cc1ccccc1Cn1nnc(-c2ccc(C(=O)O)cc2)n1 | -5.85% (inactive)
37 | N#Cc1cncc(-c2ccc3c(c2)OCCOCCOCCOCCOCCO3)n1 | 5.9% (inactive)
38 | Nc1nc(-c2ccc3c(c2)OCCO3)cs1 | 78.2% (inactive)
39 | Cc1ccc(-n2ncc3c2ncn2c(C)nnc32)cc1C | 14.5% (inactive)
40 | CC(C)(C)C(=O)Nc1ccc(-c2csnn2)cc1 | -0.28% (inactive)
41 | NC(=O)c1ccc(-c2csnn2)cc1 | 0.58% (inactive)
42 | Cc1ccc(NC(=O)C(C)OC(=O)c2ccc(NS(=O)(=O)c3ccc(F)c(F)c3)cc2)cc1 (stereo not given) | -2.38% (inactive)
43 | Cc1nc2c(c(=O)n1CCC(C)C)c1nc3ccccc3nc1n2CC1CCCO1 (stereo not given) | 2.15% (inactive)
44 | CC1CCN(S(=O)(=O)c2cccc(-c3cn4cc(Cl)ccc4n3)c2)CC1 | -1.37% (inactive)
45 | O=C(O)CCN1C(=O)C2C3c4ccccc4C(c4ccccc43)[C@@H]2C1=O (stereo not given in full) | -2.72% (inactive)
46 | Cc1ccccc1-n1nc(C)c2c1N=C1C(Cl)=CC(Cl)=CN1C2c1ccc(C(=O)O)cc1 (stereo not given) | -4.15% (inactive)
47 | CC(=O)Nc1ccc(NC2=Nc3ccccc3N3C2=Nc2c(c(C)nn2-c2ccccc2)C3c2ccccc2)cc1 (stereo not given) | 75.1% (inactive)
48 | CCCc1nnc(NC(=O)OCC)s1 | 4.01% (inactive)
49 | CC(NC(=O)C1CC1)C(c1cccs1)N1CCOCC1 (stereo not given) | 4.47% (inactive)
50 | O=C(CSc1nnc(Cc2ccccc2)o1)c1ccc(F)cc1 | 6.24% (inactive)

Row | SMILES | inhibition
51 | Cn1c(NC(=O)/C=C/c2ccco2)cc(=O)n(C)c1=O | -0.44% (inactive)
52 | COc1ccc(NC(=O)c2sc3nc(Cc4ccccc4)cc(C(F)(F)F)c3c2N)cc1OC | 7.82% (inactive)
53 | Nc1c(C(=O)NC23CC4CC(CC(C4)C2)C3)sc2nc3c(c(C(F)(F)F)c12)CCC3 | -10.2% (inactive)
54 | CCNC(=S)Nc1sc2c(c1C#N)CCC(C)C2 (stereo not given) | 9.49% (inactive)
55 | O=C1CSC2=NCN(c3ccccc3)CN12 | 5.48% (inactive)
56 | CN(C)c1ccc(N2CN=C3SCC(=O)N3C2)cc1 | -6.22% (inactive)
57 | Cc1ccc(N2CN=C3SCC(=O)N3C2)cc1C | 73.8% (inactive)
58 | Cc1cc(C)cc(N2CN=C3SCC(=O)N3C2)c1 | 4.22% (inactive)
59 | O=C1CN(C(=S)Nc2ccc(OC(F)F)cc2)CCN1 | 5.94% (inactive)
60 | CCOc1cc(C=O)cc(Br)c1OCC(N)=O | -0.11% (inactive)
61 | COc1ccc(/C(O)=C2/C(=O)C(=O)N(CCN3CCOCC3)C2c2cccnc2)cc1OC (stereo not given) | -6.27% (inactive)
62 | COCc1cc(Sc2ccc(Cl)cc2)nc(C)n1 | 18.1% (inactive)
63 | Cc1nc(CS(=O)c2ccc(Cl)cc2)cc(N2CCOCC2)n1 (stereo not given) | 5% (inactive)
64 | Cc1ccc2nsnc2c1S(=O)(=O)N1CCCC1 | -7.86% (inactive)
65 | CCOC(=O)Cc1csc(NC(=O)c2c(O)c3c(n(CC(C)C)c2=O)CCCC3)n1 | 71.9% (inactive)
66 | CCCCCn1c(=O)c(C(=O)OCC)c(O)c2ccccc21 | -3.26% (inactive)
67 | CC(C)CCn1c(=O)c(C(=O)Nc2ccccc2S(N)(=O)=O)c(O)c2ccccc21 | -11.9% (inactive)
68 | CCCCCCCCn1c(=O)c(C(=O)OCC)c(O)c2ccccc21 | 7.93% (inactive)
69 | O=c1cc(CN2CCCCC2)nc(C2CC2)[nH]1 | 3.51% (inactive)
70 | Oc1ccc(-c2nccc(-c3cccs3)n2)cc1 | -3.17% (inactive)
71 | Cc1ccc(C(=O)Nc2nccc(-c3cccs3)n2)cc1 | -6.72% (inactive)
72 | Cc1ccc(C(C)C)c(OCC(O)CN2CCN(CCO)CC2)c1 (stereo not given) | 2.52% (inactive)
73 | CN(C)/C=N/c1c(C#N)cnn1C | -9.88% (inactive)
74 | O=C(O)c1ccc(CN2C(=O)c3ccccc3S2(=O)=O)cc1 | -3.5% (inactive)
75 | Cc1ccc(C(C#N)c2ccc3c(C(F)(F)F)cc(C(F)(F)F)nc3n2)cc1 (stereo not given) | 12% (inactive)

Row | SMILES | inhibition
76 | N#CC(c1ccccc1)c1ccc2c(C(F)(F)F)cc(C(F)(F)F)nc2n1 (stereo not given) | -11.8% (inactive)
77 | Cc1ccc(C)c(-c2nc3cc(N)ccc3o2)c1 | 77.1% (inactive)
78 | CCc1ccc2oc(-c3cccc(N)c3)nc2c1 | 5.28% (inactive)
79 | Nc1cccc(-c2nc3cc(S(=O)(=O)c4ccc5oc(-c6cccc(N)c6)nc5c4)ccc3o2)c1 | -1.41% (inactive)
80 | Nc1ccc2oc(-c3cccc4ccccc34)nc2c1 | 4.7% (inactive)
81 | Cc1ccc2nc(-c3cc(N)cc(N)c3)oc2c1 | 56.3% (inactive)
82 | Cc1ccc2nc(-c3cccnc3)oc2c1 | -9.72% (inactive)
83 | CCc1ccc2oc(-c3cc(N)ccc3Cl)nc2c1 | 1.18% (inactive)
84 | Cc1ccc(-c2nc3cc(N)ccc3o2)c(C)c1 | 8.94% (inactive)
85 | CC(C)CNS(=O)(=O)c1ccc(CCC(=O)Nc2cc(Cl)ccc2Oc2ccccc2)cc1 | 9.05% (inactive)
86 | CC(=O)Nc1cccc(Cn2cccn2)c1 | -6.83% (inactive)
87 | Cc1ccc(C)c(S(=O)(=O)NC(Cc2c[nH]c3ccccc23)C(=O)O)c1 (stereo not given) | -3.14% (inactive)
88 | Cc1ccc(N(C(=O)c2ccncc2)C2C=CS(=O)(=O)C2)cc1 (stereo not given) | -9.29% (inactive)
89 | CCCCCCc1cc2cc(C(=O)NCc3ccccc3)c(=N)oc2cc1O | -13.1% (inactive)
90 | CCCCCCc1cc2cc(C(N)=O)c(=N)oc2cc1O | -2.17% (inactive)
91 | O=C1N=C(N2CCN(c3ccccc3)CC2)S/C1=C/c1cccs1 | 50.8% (inactive)
92 | O=C1N=C(N2CCN(c3cccc4ccccc34)CC2)S/C1=C/c1cccs1 | 85.6% (inactive)
93 | CCOc1ccc(NC(=O)NCCN2C(C)CCCC2C)cc1 (stereo not given) | -2.64% (inactive)
94 | N#Cc1c(NC(=O)CSCC(=O)O)sc2c1CCCC2 | -15.3% (inactive)
95 | C/C(=N\Nc1nc2ccccc2[nH]1)c1cc2ccccc2o1 | 56.4% (inactive)
96 | COc1ccc2oc(C(=O)Nc3nc4ccccc4[nH]3)c(C)c2c1 | 51.1% (inactive)
97 | Cc1c(C(=O)Nc2ccncc2)oc2ccccc12 | -1.93% (inactive)
98 | O=C(Nc1nc2ccccc2[nH]1)c1ccccc1 | 19.3% (inactive)
99 | O=C(/C=C\c1ccc2c(c1)OCO2)Nc1nnc(SCC(=O)OCc2ccccc2)s1 | 20.4% (inactive)
100 | CCOc1ccc(OCC)c(S(=O)(=O)NC2CC(C)(C)NC(C)(C)C2)c1 | -3.13% (inactive)
